Screens (PubChem BioAssay)
aDG glyco act = alpha-DG glycosylation activation | Pro5-aDG cells, alpha-DG glycosylation AlphaScreen (IIH6); 0% Pro5, 100% B10-LARGE cell signal | activation, % at 10 µM | 360,000 tested, 0.22% active | AID 624168;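 active = activation of at least 8% versus controls, or a plate z-score of at least 8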;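 also: Pro5 are CHO cells carrying HIG-tagged alpha-DG that lacks glycosylation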
ARNT-TACC3 inh = ARNT/TACC3 interaction disruption | AlphaScreen His-ARNT PAS-B/GST-TACC3 binding, luminescence; TACC3 fragment carries E629A point mutation | inhibition, % at 9.99 µM | 390,000 tested, 0.66% active | AID 623870;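 active = mean inhibition of replicates at least 50% and at least half of replicates each reaching 50%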
Vif imaging = blocks HIV Vif function. HEK293T cells, Vif self-association by quenched fluorescence, imaging, 24 h. inhibition, % at 7.49 µM. 340,000 tested, 0.35% active. AID 602346; in the data active = inhibition above about 50%, passing the limit was not always enough
Cardio protect = protects H9c2 cardiomyocytes from peroxide injury; H2O2 injury protection, ATPLite, 2 h; protection from H2O2 cell death, % at 20 µM; 360,000 tested, 0.63% active;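 active = compounds giving at least 50% protection of heart cells from peroxide-induced death in the single-dose screen, raw or plate-pattern-corrected value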
N-glyco inh = N-linked glycosylation inhibition; D54 ERlucT glycosylation luciferase reporter, 24 h; percent of 100 nM tunicamycin response; reporter increase, % at 12.5 µM; 360,000 tested, 0.23% active; AID 588692;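 active = mean luciferase reporter signal, scaled so untreated is 0 and the glycosylation-blocking control 100, at or above a set limit in every replicate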;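 also: luciferase carries N-glycosylation sites so blocking glycosylation raises the light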
Numbers stand for hits. In the library only some 1.7% were active in any assay of this set; here they are far more common.

For CCN(CC)c1ccc(/C=N/NC(=O)CNC(=O)C2COc3ccccc3O2)c(O)c1 (configuration not stated) the results were aDG glyco act inactive, ARNT-TACC3 inh inactive, Vif imaging inactive, Cardio protect 66 and N-glyco inh inactive.
For COc1ccc(NC(=O)N(C)C[C@H]2OCCCC[C@H](C)Oc3ccc(NC(=O)Nc4c(C)noc4C)cc3C(=O)N([C@H](C)CO)C[C@@H]2C)cc1 the results were ARNT-TACC3 inh inactive.
Screening COc1ccc(S(=O)(=O)N(C)C[C@@H]2OCCCC[C@@H](C)Oc3ccc(NC(=O)CCCN(C)C)cc3C(=O)N([C@H](C)CO)C[C@@H]2C)cc1 returned ARNT-TACC3 inh inactive.
For CC(=O)c1ccc(C(=O)Nc2nnc(-c3ccc(Cl)cc3)o2)cc1 the results were aDG glyco act inactive, ARNT-TACC3 inh inactive, Cardio protect 66 and N-glyco inh inactive.
Screening C=CCOc1ccc(C=Nc2ccc(OC)cc2)c(O)c1 returned aDG glyco act inactive, ARNT-TACC3 inh inactive, Vif imaging inactive, Cardio protect 62.9 and N-glyco inh inactive.
CCC(=O)N[C@H]1CC[C@@H](CCn2cc(C3CC3)nn2)O[C@H]1CO was read as ARNT-TACC3 inh inactive.
`C[C@H]1CN([C@@H](C)CO)C(=O)c2cc(C#Cc3cccnc3)cnc2O[C@@H]1CN(C)S(C)(=O)=O` gave ARNT-TACC3 inh inactive.
For CC(=O)Nc1ccc(S(=O)(=O)NC2=C(N3CCN(C)CC3)C(=O)c3ccccc3C2=O)cc1 the results were aDG glyco act inactive, ARNT-TACC3 inh inactive, Vif imaging inactive, Cardio protect inactive and N-glyco inh inactive.
`Cc1cc([N+](=O)[O-])cc(/C=N\NC(=O)C2COc3ccccc3O2)c1O` (configuration not stated) gave aDG glyco act inactive, ARNT-TACC3 inh 43, Vif imaging inactive, Cardio protect inactive and N-glyco inh inactive.
For C[C@@H]1CN([C@@H](C)CO)C(=O)c2cc(NC(=O)c3ccccc3)ccc2O[C@@H](C)CCCCO[C@H]1CN(C)C(=O)Nc1ccccc1 the results were ARNT-TACC3 inh inactive.
Cc1cccc2cc(/C=C/C(=O)c3ccco3)c(Cl)nc12 was read as aDG glyco act inactive, Vif imaging inactive, Cardio protect inactive and N-glyco inh 31.
`O=C(NCC1CCCO1)c1cc(-c2ccccc2)on1` (configuration not stated) gave aDG glyco act inactive, ARNT-TACC3 inh inactive, Vif imaging inactive, Cardio protect inactive and N-glyco inh 34.
`CS(=O)(=O)Nc1ccc2c(c1)[C@H]1C[C@H](CC(=O)NCc3ccncc3)O[C@H](CO)[C@H]1O2` gave ARNT-TACC3 inh inactive.
COc1cccc(NC(=O)N2C[C@@H](O)COC[C@@H]3O[C@H](CC(=O)NCCCN4CCOCC4)CC[C@H]32)c1 was read as ARNT-TACC3 inh inactive.
`Cc1ccc(S(=O)(=O)N(C)C[C@@H]2OCc3ccccc3-c3ccccc3C(=O)N([C@@H](C)CO)C[C@@H]2C)cc1` gave ARNT-TACC3 inh inactive.
Screening C[C@H](CO)N1C[C@H](C)[C@H](CN(C)C(=O)Nc2cccc3ccccc23)OCCCC[C@H](C)Oc2ccc(NS(C)(=O)=O)cc2C1=O returned ARNT-TACC3 inh inactive.
For COc1ccccc1/C=N/NC(=O)c1cc2c(OC)c(OC)ccc2[nH]1 the results were aDG glyco act inactive, ARNT-TACC3 inh inactive, Vif imaging inactive, Cardio protect inactive and N-glyco inh 33.8.
Screening CC1(C(=O)Nc2cccc(OC(F)(F)F)c2)Cc2c(-c3ccc(C(N)=O)cc3)ccnc2O1 (configuration not stated) returned aDG glyco act inactive, Cardio protect 56 and N-glyco inh inactive.
For CN(C)CC(=O)N[C@@H]1CC[C@@H](CC(=O)NCc2ccc(Cl)cc2)O[C@@H]1CO the results were ARNT-TACC3 inh inactive.
`C#CCOCCOCCOCCNc1nc(N2CCN(C(=O)CCCCCCCCCCNC(=O)Cn3cc(C[C@@H](C)O)nn3)CC2)nc(N2CCN(C(=O)CCCCCCCCCCNC(=O)Cn3cc(C[C@@H](C)O)nn3)CC2)n1` gave aDG glyco act inactive, ARNT-TACC3 inh inactive, Vif imaging inactive, Cardio protect 80 and N-glyco inh inactive.
For CS(=O)(=O)N1CCN(c2ccc(NC(=O)C(c3ccccc3)c3ccccc3)cc2)CC1 the results were aDG glyco act inactive, ARNT-TACC3 inh inactive, Vif imaging inactive, Cardio protect inactive and N-glyco inh inactive.
`Cc1ccc(S(=O)(=O)N[C@@H]2CC[C@@H](CCNC(=O)C3CCCC3)O[C@H]2CO)cc1` gave ARNT-TACC3 inh inactive.
Screening O=C(C[C@@H]1CC[C@H](NC(=O)C2CCOCC2)[C@@H](CO)O1)Nc1nccs1 returned ARNT-TACC3 inh inactive.
For O=C(NCc1ccccc1C(F)(F)F)c1cccc2c1C(=O)c1ccc(N3CCCCC3)cc1S2(=O)=O the results were aDG glyco act inactive, ARNT-TACC3 inh inactive, Vif imaging active, Cardio protect inactive and N-glyco inh inactive.
